# Measured values: PubChem BioAssay
# Activity calls are given as the source filed them.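 Rule for the calls: active = thallium flux through the channel raised or lowered by more than 3 SD from vehicle-only wells, actives on both sides; inactive = the rest.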
# How the values were obtained:
# Experiment in all cases: BK channel mutant inhibitors and activators – cell-based, U2OS BacMam, thallium flux, beta subunits, selectivity assay, profiling panel (AID 1259406);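 note: initial slope of Thallos dye fluorescence rise after thallium is added; log ratio against the mean of 0.3% DMSO vehicle wells on the same plate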
# [1] = test system: F380Y; conditions: U2OS BacMam BK variants, at 30 µM
# [2] = test system: F380Y/beta1; conditions: U2OS BacMam BK variants, at 30 µM
# [3] = test system: F380Y/beta2Delta; conditions: U2OS BacMam BK variants, at 30 µM
# [4] = test system: F380Y/beta4; conditions: U2OS BacMam BK variants, at 30 µM
# [5] = target: Calcium-activated potassium channel subunit alpha-1 (Homo sapiens) + Leucine-rich repeat-containing protein 26 (Homo sapiens) (UniProt Q12791+Q2I0M4); conditions: U2OS BacMam BK variants, F380Y/Slo1WT/gamma1, at 30 µM
# Sequence of Calcium-activated potassium channel subunit alpha-1 (Homo sapiens) + Leucine-rich repeat-containing protein 26 (Homo sapiens) (Q2I0M4 whole entry, looked up, one chain of several): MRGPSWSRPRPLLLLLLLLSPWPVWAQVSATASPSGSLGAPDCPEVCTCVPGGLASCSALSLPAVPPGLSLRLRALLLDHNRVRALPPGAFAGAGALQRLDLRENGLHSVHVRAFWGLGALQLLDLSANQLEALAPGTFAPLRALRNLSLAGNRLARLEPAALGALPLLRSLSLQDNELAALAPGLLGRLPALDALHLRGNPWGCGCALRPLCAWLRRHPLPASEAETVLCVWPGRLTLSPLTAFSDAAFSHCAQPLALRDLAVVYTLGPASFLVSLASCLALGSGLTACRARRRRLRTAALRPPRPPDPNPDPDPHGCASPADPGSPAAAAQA
# [6] = test system: R275C; conditions: U2OS BacMam BK variants, at 30 µM
# [7] = test system: R275C/beta1; conditions: U2OS BacMam BK variants, at 30 µM
# [8] = test system: R275C/beta2Delta; conditions: U2OS BacMam BK variants, at 30 µM
# [9] = test system: R275C/beta4; conditions: U2OS BacMam BK variants, at 30 µM
# [10] = test system: R275C/Slo1WT/beta2; conditions: U2OS BacMam BK variants, at 30 µM
SMILES,log fold change Tl+ flux [1],log fold change Tl+ flux [2],log fold change Tl+ flux [3],log fold change Tl+ flux [4],log fold change Tl+ flux [5],log fold change Tl+ flux [6],log fold change Tl+ flux [7],log fold change Tl+ flux [8],log fold change Tl+ flux [9],log fold change Tl+ flux [10]
Cc1nnc(-c2ccccn2)[nH]c1=O,-0.0188 (inactive),-0.0365 (inactive),-0.0191 (inactive),-0.0613 (inactive),0.0158 (inactive),0.0139 (inactive),-0.0558 (inactive),0.00421 (inactive),-0.00382 (inactive),0.0227 (inactive)
CC(C)(C)c1ccc(Oc2ccc(NC(=O)Nc3cccs3)cn2)cc1,-0.105 (active),0.131 (active),-0.0118 (inactive),0.0598 (inactive),0.0627 (inactive),0.0691 (inactive),0.0982 (inactive),0.0026 (inactive),0.026 (inactive),-0.00521 (inactive)
FC(F)(F)c1ccc(-c2csc(C3(c4ccc(Cl)cc4Cl)CC3)n2)cc1,-0.0289 (inactive),0.000911 (inactive),0.0443 (inactive),-0.0216 (inactive),0.0176 (inactive),-0.00802 (inactive),0.0119 (inactive),-0.00666 (inactive),0.0455 (inactive),-0.0337 (inactive)
Cc1ccc(S(=O)(=O)c2ncsc2SCc2ccc(Cl)cc2Cl)cc1,0.0356 (inactive),-0.0176 (inactive),0.0366 (inactive),-0.0184 (inactive),0.00897 (inactive),-0.00241 (inactive),0.0419 (inactive),-0.0166 (inactive),-0.0112 (inactive),-0.00155 (inactive)
O=C(O)C(Cc1ccccc1[N+](=O)[O-])=NNc1ccccc1,0.0136 (inactive),0.0239 (inactive),0.0162 (inactive),0.0888 (inactive),0.0895 (inactive),0.0387 (inactive),0.0681 (inactive),0.0201 (inactive),0.0231 (inactive),0.00699 (inactive)
Cc1ncc(CSc2nc(C(C)(C)C)cs2)c(CO)c1O,-0.0128 (inactive),-0.0261 (inactive),-0.035 (inactive),-0.0366 (inactive),-0.0352 (inactive),-0.0209 (inactive),-0.00193 (inactive),0.0196 (inactive),0.00379 (inactive),-0.00882 (inactive)
O=S(=O)(c1ccc(N2CCOCC2)nc1)N1CCN(c2c(Cl)cncc2Cl)CC1,0.0448 (inactive),-0.00781 (inactive),0.0236 (inactive),-0.00865 (inactive),-0.039 (inactive),0.00433 (inactive),0.0279 (inactive),0.0194 (inactive),-0.0287 (inactive),0.00545 (inactive)
O=C(CC(=O)NNC(=O)c1ccc(F)cc1)NNC(=O)c1ccc(F)cc1,0.0677 (inactive),-0.0109 (inactive),0.0456 (inactive),-0.0066 (inactive),-0.0103 (inactive),-0.0271 (inactive),0.0179 (inactive),0.0309 (inactive),-0.00647 (inactive),-0.086 (inactive)
NC(Cc1ccc(OCc2ncc(C(F)(F)F)cc2Cl)cc1)=NOC(=O)c1ccccc1,0.0193 (inactive),-0.00621 (inactive),0.00968 (inactive),-0.0023 (inactive),-0.00749 (inactive),0.0533 (inactive),0.0113 (inactive),0.000291 (inactive),0.00465 (inactive),0.0382 (inactive)
CN1c2ccccc2C(C)(C)C12C=Cc1cc(Br)cc([N+](=O)[O-])c1O2 (stereo not given),0.0436 (inactive),0.162 (active),0.0613 (inactive),0.00641 (inactive),0.0283 (inactive),0.00244 (inactive),0.132 (active),0.0868 (active),0.0424 (inactive),-0.0665 (inactive)
O=c1[nH]cnc2scc(-c3cccs3)c12,-0.0452 (inactive),-0.0118 (inactive),0.0191 (inactive),0.0165 (inactive),-0.0657 (inactive),-0.0434 (inactive),0.00866 (inactive),-0.0381 (inactive),0.0239 (inactive),-0.0542 (inactive)
CC(=O)Oc1ccc(OC(C)=O)c2cc3c(OC(C)=O)ccc(OC(C)=O)c3cc12,-0.0214 (inactive),-0.0286 (inactive),-0.0254 (inactive),0.0175 (inactive),0.0282 (inactive),-0.0106 (inactive),-0.0199 (inactive),-0.0114 (inactive),-0.0622 (inactive),0.0234 (inactive)
O=S(=O)(Cc1nc(C=Cc2cc(C(F)(F)F)cc(C(F)(F)F)c2)no1)c1ccc(Cl)cc1,-0.0307 (inactive),0.0685 (inactive),0.000486 (inactive),-0.0134 (inactive),0.00425 (inactive),0.0144 (inactive),0.0543 (inactive),0.0281 (inactive),-0.0177 (inactive),0.00318 (inactive)
NC1(C(=O)O)CCSCC1,-0.0475 (inactive),0.00895 (inactive),-0.0146 (inactive),0.00194 (inactive),-0.0223 (inactive),-0.0154 (inactive),-0.0495 (inactive),0.0435 (inactive),-0.00913 (inactive),-0.00295 (inactive)
CC(c1ccccc1)n1c(SCc2cc(=O)oc3cc(O)ccc23)n[nH]c1=O (stereo not given),-0.0609 (inactive),0.00559 (inactive),0.0151 (inactive),0.0558 (inactive),0.0977 (inactive),0.0366 (inactive),0.0338 (inactive),0.123 (active),0.102 (active),-0.0189 (inactive)
Cc1nc(-c2ccccc2)sc1C(=O)NC(=O)c1ccccc1O,0.0264 (inactive),0.0766 (inactive),0.0338 (inactive),0.00645 (inactive),0.146 (active),0.0501 (inactive),0.0519 (inactive),0.07 (inactive),0.078 (inactive),0.011 (inactive)
CSc1nc(C=Nc2cccc(Cl)c2)c(O)n1Cc1cccc(Cl)c1,-0.00291 (inactive),0.208 (active),0.0623 (inactive),-0.0889 (inactive),0.0392 (inactive),-0.03 (inactive),0.102 (inactive),0.137 (active),0.11 (active),-0.0459 (inactive)
CN1CCN(S(=O)(=O)c2ccc(CNC(=O)c3ccccc3)s2)CC1,-0.0286 (inactive),-0.0353 (inactive),-0.0627 (inactive),-0.0096 (inactive),-0.0465 (inactive),0.0435 (inactive),0.0151 (inactive),-0.00195 (inactive),0.00386 (inactive),-0.0258 (inactive)
Cc1onc(-c2c(Cl)cccc2Cl)c1C1=NCCO1,-0.0274 (inactive),-0.0222 (inactive),-0.0541 (inactive),-0.0118 (inactive),-0.0114 (inactive),-0.0117 (inactive),-0.0507 (inactive),-0.0377 (inactive),0.0277 (inactive),-0.00731 (inactive)
CCCOc1ccccc1C=NNC(=S)Nc1ccc(C)c(C)c1,0.0357 (inactive),0.0157 (inactive),0.00918 (inactive),0.0274 (inactive),-0.0242 (inactive),-0.0214 (inactive),0.0271 (inactive),-0.0014 (inactive),0.00171 (inactive),0.0415 (inactive)
FC(F)(F)c1cc(-c2noc(-c3ccc4c(c3)CCO4)n2)cc(C(F)(F)F)c1,0.118 (active),0.292 (active),0.24 (active),0.269 (active),0.0774 (inactive),0.0291 (inactive),0.191 (active),0.182 (active),0.0808 (active),-0.0138 (inactive)
O=C1CSC(=S)N1N=Cc1cccnc1,0.0409 (inactive),0.00585 (inactive),0.0225 (inactive),0.0146 (inactive),0.0179 (inactive),0.0256 (inactive),-0.0433 (inactive),0.0173 (inactive),0.00843 (inactive),-0.022 (inactive)
CCOC(=O)Cn1c(-c2c(Cl)cccc2Cl)noc1=O,0.00248 (inactive),-0.00728 (inactive),-0.0091 (inactive),-0.00368 (inactive),-0.0669 (inactive),0.0179 (inactive),-0.00444 (inactive),0.0184 (inactive),-0.018 (inactive),0.00072 (inactive)
O=C(Nc1ccc(OC(F)(F)F)cc1)Nc1cc(C(F)(F)F)ccc1N1CCOCC1,0.0283 (inactive),-0.00979 (inactive),0.0491 (inactive),-0.00808 (inactive),0.0378 (inactive),0.022 (inactive),0.0354 (inactive),-0.0143 (inactive),-0.0232 (inactive),-0.0238 (inactive)
O=C(C(=NN=Cc1ccc2c(c1)OCO2)c1ccccc1)c1ccccc1,-0.0112 (inactive),-0.00905 (inactive),-0.0268 (inactive),-0.0584 (inactive),-0.0678 (inactive),-0.163 (active),-0.3 (active),0.000499 (inactive),-0.138 (active),-0.0825 (inactive)
Cc1oc(S(=O)(=O)N2CCOCC2)cc1C(=O)Nc1ccc(F)cc1,0.119 (active),-0.00781 (inactive),-0.0147 (inactive),-0.000333 (inactive),0.0253 (inactive),0.0114 (inactive),0.0125 (inactive),0.00085 (inactive),0.00598 (inactive),-0.0174 (inactive)
Cc1onc(-c2ccccc2)c1N1C(=O)CCN(C(C)C)C1=O,-0.0312 (inactive),-0.00917 (inactive),-0.0373 (inactive),-0.00603 (inactive),-0.0319 (inactive),-0.0915 (active),0.0435 (inactive),-0.0125 (inactive),-0.0122 (inactive),0.000512 (inactive)
